Only some compounds are listed: those with a hit (about 3.1% of all), similar ones and a draw of the others.
Bead autofluor: counter-screen for toxin protease inhibitors: compound fluorescence | fluorescence intensity (test concentration not listed) | AID 624483 | 3.1% of 360,000 active | compound autofluorescence counterscreen, microsphere flow cytometry; hits give high values; in the data active = fluorescence intensity above about 16000; inconclusive = no clear call, values can overlap the other calls
BoNT-F LC inh: inhibitors of Botulinum neurotoxin F light chain protease; Multiplex microsphere protease cleavage assay, flow cytometry; inhibition, % at 10 µM; 0.22% of 360,000 active; AID 588497; in the data active = inhibition above about 35%, passing the limit was not always enough; inconclusive = no clear call, values can overlap the other calls; note: plate controls were buffer without enzyme for full effect and enzyme alone for no effect
Anthrax LF inh2: inhibitors of Bacillus anthracis lethal factor protease | AID 588501 | P15917 | inhibition, % at 10 µM | 0.12% of 360,000 active | multiplex microsphere protease cleavage assay, LF; note: plate controls were buffer without enzyme for full effect and enzyme alone for no effect
SSB-PriA inh: inhibitors of Klebsiella pneumoniae PriA binding to SSB C-terminal tail; AlphaScreen SSBct-PriA binding, biotinylated peptide; inhibition, % at 33 µM; 0.6% of 430,000 active; AID 1272365; in the data active = inhibition mostly above about 37%, no sharp cut-off; inactive = mostly below about 20%;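 note: plate controls were negative control peptide for no effect and reference peptide for full effect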
BoNT A protease: BoNT A light chain protease inhibition; multiplex microsphere protease substrate cleavage, flow cytometry; 0.17% of 360,000 active; inhibition, % at 10 µM; note: plate controls were buffer without enzyme for full effect and enzyme alone for no effect
* marks the source's active call; other numbers are inactive results; u = inconclusive; x = no result given. Cut-off read from the data, not from the text of the source, unless noted: active = inhibition above about 30%; inconclusive = no clear call, values can overlap the other calls; inactive = below that.

SMILES	Bead autofluor	BoNT-F LC inh	Anthrax LF inh2	SSB-PriA inh	BoNT A protease
O=C(NCCn1nc(-c2ccco2)ccc1=O)C1CN(C(=O)c2cnccn2)C1	x	x	x	-5	x
Cc1ccc(NC(=O)c2ccccc2NC(=O)c2ccc(N3C(=O)CCC3=O)cc2)c(C(=O)c2ccccc2)c1	x	x	x	-4	x
CCCc1cc(=O)n(CC(=O)NCc2ccc3c(c2)OCO3)cn1	x	x	x	-7	x
CSc1ncc(-c2ccc(C)cc2)n1-c1ccccc1C	x	x	x	58*	x
NC(=O)c1ccc(NC(=O)C(=O)NCCc2csc3nc(-c4cccs4)nn23)cc1	x	x	x	-8	x
CCNC(=O)CN(CCc1ccccc1)S(=O)(=O)c1ccc(OC)cc1	16480*	3	-3	5	0
Cc1nc2ccccc2c(=O)n1NC(=O)c1c(O)c2c(n(CC(C)C)c1=O)CCCC2	19971*	2	0	-16	1
Cc1cc2nc(N3CCN(c4ccccc4)CC3)sc2cc1C	x	x	x	-3	x
Cc1sc2nc(SCC(=O)C(C)(C)C)n(Cc3ccco3)c(=O)c2c1C	22551*	-1	-3	1	1
O=C(c1ccccc1F)N1CCN(c2ccccc2F)CC1	6824	19	10	-14	3
Nc1c(-c2cccs2)nc2ccccn12	5438	-2	-1	x	0
CSC1CC2CCC(C1)N2C(=O)c1ccc(C(C)(C)C)cc1 (stereo unspecified)	x	x	x	7	x
CCc1c(C)sc(NC(=O)OC)c1C(=O)N1CCCCC1	7271	-22	-4	-6	-1
O=C(Cc1cccs1)Nc1nc2c(s1)CCCC2	17280*	-6	-2	8	-3
COc1cc(/C=C2/SC(=S)N(CC(=O)Nc3cccnc3)C2=O)cc(OC)c1OC	2639	30	15	19	31*
Cc1ccc(C(=S)NCS(=O)(=O)c2ccc(C)cc2)cc1	23970*	-4	-2	5	-2
CCN(CCNC(=O)C1CCN(Cc2nc(-c3cccc(Cl)c3)oc2C)CC1)c1ccccc1	20469*	-4	-10	33	0
O=C(COc1ccccc1F)NCCn1nc(C2CC2)n(-c2ccccc2)c1=O	x	x	x	-5	x
O=S(=O)(c1ccc2c(c1)CCCC2)N(CC(F)(F)F)C1CCOCC1	x	x	x	-20	x
Cc1cccc(NC(=O)c2cc(NC(=O)C3CC=CCC3C(=O)O)ccc2N2CCOCC2)c1 (stereo unspecified)	23987*	-5	0	2	-1
CCOc1ccc(NCC(=O)NN=C/C=C/c2ccccc2)cc1	x	x	x	33	x
Cc1ccc(NC(=S)NC(=O)c2c(-c3ccccc3Cl)noc2C)cc1	22637*	-1	0	-1	u
O=S(=O)(NCC1CCCO1)c1ccc(Oc2ccccc2)cc1 (stereo unspecified)	21154*	-2	-3	4	-2
COc1ccc(-c2cc3c(=O)n(CC(=O)Nc4cccc(Cl)c4)nc(C)n3n2)cc1	5457	3	-2	44*	2
O=C(O)c1cc(S(=O)(=O)N2CCCCC2)ccc1F	21594*	-4	-2	14	-3
SMILES	Bead autofluor	BoNT-F LC inh	Anthrax LF inh2	SSB-PriA inh	BoNT A protease
COc1ccccc1-c1nnn(CC(N)=NO)n1	x	x	x	6	x
COc1ccc(C(=O)NCc2ccc(C(=O)c3ccco3)s2)cc1F	x	x	x	-11	x
COC(=O)c1c(C(=O)OC)c2n(c1C)Cc1ccccc1C2	22637*	0	-3	-10	-1
O=C(Nc1ccncc1)c1cc(S(=O)(=O)N2CCCC2)ccc1Cl	4297	12	0	-9	6
Cn1nc(-c2ccc(N3CCOCC3)c(NS(=O)(=O)c3ccc(Cl)cc3)c2)c2ccccc2c1=O	2955	1	1	-7	0
CCOC(=O)c1cc(C#N)c(Oc2cccc(C(F)(F)F)c2)nc1-c1ccccc1	2655	-1	-2	-18	0
CC(NS(=O)(=O)c1ccccc1)C(c1cccs1)N1CCN(c2ccccc2)CC1 (stereo unspecified)	17711*	-7	-3	8	-4
CN(Cc1ccccc1)Cc1c(F)cccc1F	22850*	3	-6	-10	-2
COc1cccc(-c2nnc3sc(-c4ccccc4)nn23)c1	20646*	-2	1	-4	u
CS(=O)(=O)N1N=C(c2ccc(Br)cc2)CC1c1ccc2c(c1)OCO2 (stereo unspecified)	25156*	3	1	-2	4
COc1ccc(CNC(=O)NCCc2nc(C3CC3)cc(C(F)(F)F)n2)cc1	x	x	x	-44	x
COC(=O)c1sccc1S(=O)(=O)N1CCC(CSc2ccccn2)CC1	x	x	x	-5	x
C=CCOC(=O)C1CC=CCC1C(=O)Oc1ccc(F)cc1F (stereo unspecified)	24043*	-3	-3	-65	u
COc1ccc(C(C(=O)NC2CCCC2)N(C(=O)c2snc(-c3ccc(F)cc3)c2N)c2ccccc2)cc1 (stereo unspecified)	20660*	0	-1	-14	-1
Cc1c(CN(C)C(=O)c2ccc(Br)o2)cnn1C	19727*	-1	1	-10	u
Cc1ccc(NC(=O)Cn2c(C)cc(C)c(C#N)c2=O)c(Cl)c1	23456*	-5	-4	-11	-4
Cc1ccc(C(=O)NN=Cc2ccc(-c3ccc(Br)cc3[N+](=O)[O-])o2)o1	x	x	x	15	x
Cc1ccc(S(=O)(=O)N=C2C=C(Nc3cccc(C(=O)O)c3)C(=O)c3ccccc32)cc1	x	x	x	41	x
O=C(Nc1cc2ccccc2cc1NC(=O)c1cccc(Cl)c1)c1cccc(Cl)c1	x	x	x	-10	x
Cc1ccc(S(=O)(=O)Nc2cc3c(c4ccccc24)OC2(N4CCOCC4)CCCCC32)cc1 (stereo unspecified)	x	x	x	13	x
Clc1ccc(-c2cnc3n2CCC3)cc1	21764*	1	-3	0	u
Cc1nnc(SCC(=O)NCc2ccco2)n1-c1ccccc1	u	-1	-3	-20	-2
Cn1nc([N+](=O)[O-])nc1Sc1cccc2cccnc12	4388	-5	2	78*	0
COc1ccc(OCC(=O)Nc2nnc(C3CCCCC3)o2)cc1	x	x	x	-4	x
O=C(COc1ccccc1F)NN=C1CCCc2ccccc21	x	x	x	0	x
SMILES	Bead autofluor	BoNT-F LC inh	Anthrax LF inh2	SSB-PriA inh	BoNT A protease
CC(C(=O)N1CCCCCC1)N(c1ccc(Cl)cc1)S(C)(=O)=O (stereo unspecified)	3793	22	-2	-5	0
O=C(NCC(c1cccs1)N1CCc2ccccc21)c1ccco1 (stereo unspecified)	x	x	x	-3	x
CN1CCN(S(=O)(=O)c2ccc(NC(=O)Cc3cccs3)cc2)CC1	19616*	10	1	-10	8
COC(=O)c1ccccc1NC(=O)COC(=O)CSCC(=O)N1CCOCC1	23481*	-5	-4	-8	-2
CCOC(=O)Nc1ccc2c(C)cc(=O)oc2c1	16452*	-5	-4	-13	-2
COc1ccc(C(C(=O)NC2CCCC2)N(C(=O)c2snc(-c3ccc(F)cc3)c2N)c2ccc(F)cc2)cc1 (stereo unspecified)	24202*	-2	-2	-7	-2
CCC(=O)Nc1nc(-c2ccccn2)cs1	x	x	x	18	x
CCCc1nnc(NC(=O)Cn2c(=O)oc3cc(Br)ccc32)s1	21386*	4	-1	-13	2
Nc1nnc(CCCCCCCCCCc2nnc(N)s2)s1	2429	0	-2	-18	0

Compound activity (PubChem)
